According to PubChem BioAssay:
Values without a mark were called inactive. Activity calls are given as the source filed them. Cut-off read from the data, not from the text of the source, unless noted: active = inhibition above about 28%; inactive = the rest.

tested on: not listed separately; test: StAR promoter reporter inhibitors, counter-screen for LRH-1 inverse agonist project, cell-based, luminescence, high throughput (AID 651611); conditions: StAR promoter luciferase reporter counterscreen, at 3.6 µM, stronger effect = higher value

| Structure (SMILES) | inhibition |
| --- | --- |
| CCCn1c2c(c(=N)c3c1CCC3)CCCC2 | 4.81% |
| CCOc1ccc(CCNC(=O)COC(=O)COc2ccc(Br)cc2)cc1OCC | 4.03% |
| CC1(C)Cc2c(sc3nc(SCC(=O)NCc4ccco4)n(-c4ccccc4)c(=O)c23)CS1 | 14% |
| N#Cc1c2ccc([N+](=O)[O-])cc2[n+]([O-])n1-c1ccccc1 | 58.2% (active) |
| Cc1ccc(NC(=O)COC(=O)C(NS(=O)(=O)c2ccc(Cl)cc2)C(C)O)cc1C (stereo not given) | 2.25% |
| COc1ccc(NC(=O)CSc2nnc(Cc3ccccc3)c(=O)n2N)c(OC)c1 | 5.02% |
| C=CC(=O)Nc1ccc(Br)cc1 | 20.7% |
| Cc1cc([N+](=O)[O-])ccc1NCc1ccc2ccccc2c1 | 1.75% |
| O=C(Cc1ccc(Cl)cc1Cl)Nc1ccncc1Cl | 16.4% |
| CCOc1ccc(NC(=O)Cn2cc(C(C)=O)c3ccccc32)cc1 | 22.7% |
| Cc1onc(-c2ccccc2Cl)c1-c1nc(-c2ccncc2)no1 | 7.38% |
| O=C(Nc1cc(C(F)(F)F)ccc1-n1cncn1)c1ccc([N+](=O)[O-])o1 | 22.2% |
| CC[C@H](CO)Nc1nc(Nc2cccc(Cl)c2)c2ncn(C(C)C)c2n1 | 26% |
| CN1C(=O)NC(c2ccccc2[N+](=O)[O-])C2=C1CC(C)(C)CC2=O (stereo not given) | 3.55% |
| CSCc1c(C(=O)Nc2ccccc2N2CCOCC2)oc2ccccc12 | 7.6% |
| COc1ccc(-c2c(-c3ccccc3)c(C(=O)C(=O)NCCCN(C)C)n3ccc4cc(OC)c(OC)cc4c23)cc1OC | 20.4% |
| COC(=O)c1ccc(NC(=O)CN2CCN(c3ccc(Cl)cc3)CC2)cc1 | -0.66% |
| COc1ccc(NC(=O)COC(=O)CNC(=O)c2cc(OC)c(OC)c(OC)c2)cc1 | 8.08% |
| CCOc1ccc(Br)cc1/C(C)=N\NC1=NCCN1 | 1.83% |
| CCc1cc(=O)oc2cc3occ(-c4ccc(OC)c(F)c4)c3cc12 | 26.4% |

| Structure (SMILES) | inhibition |
| --- | --- |
| O=C(CSc1nnc(Cc2cccs2)n1-c1ccccc1)Nc1ccc2c(c1)OCCO2 | -2.83% |
| CC(=O)Nc1sc2c(c1-c1nc3ccccc3s1)CN(C(C)C)CC2 | 36.6% (active) |
| O=C(CN1C(=O)NC2(CCCCC2)C1=O)NCCc1c[nH]c2ccccc12 | 10.1% |
| Cc1sc(NC(=S)NC(=O)CCc2ccccc2)c(C(N)=O)c1C | 54% (active) |
| O=C(c1ccc([N+](=O)[O-])s1)N1CCN(c2ncccn2)CC1 | 1.48% |
| Cc1ccc(NC(=O)c2ccc([N+](=O)[O-])o2)cc1S(=O)(=O)N1CCOCC1 | 17.7% |
| Cc1cc(C)c(C(N)=O)c(Nc2cccc3ccccc23)n1 | 1.09% |
| COc1ccc(NC(=O)c2cc(-c3cc(F)ccc3OC)n[nH]2)cc1OC | 28.8% (active) |
| CCC1CCCCN1C(=O)c1ccc([N+](=O)[O-])o1 (stereo not given) | 0.98% |
| CC(=NNC(=S)N1CCN(c2ccccn2)CC1)c1nccs1 | 82.9% (active) |
| Cn1c(=O)n(C)c2cc(NC(=O)CSc3nnc(-c4ccccc4O)n3-c3ccccc3)ccc21 | 30.1% (active) |
| CCOC(=O)c1cc(-c2ccncc2)nc2c1c(C)nn2-c1ccccn1 | 14.2% |
| C/C(CC1CC(C)(C)OC1=O)=N/Nc1nc(-c2ccccc2)cs1 (stereo not given) | -5.65% |
| COC(=O)c1c(NC(=O)c2ccc([N+](=O)[O-])o2)sc2c1CCN(C(C)C)C2 | 28% (active) |
| Cc1onc(NC(=O)c2ccc([N+](=O)[O-])o2)c1Br | 4.26% |
| CC1(C)Cc2ccccc2-c2nnnn21 | 3.18% |
| CC(=O)c1ccc(NC(=O)CN2C(=O)NC3(CCc4ccccc43)C2=O)cc1 (stereo not given) | 12.2% |
| COc1ccc(C[C@@H]2OC3(C=CC(=O)C=C3)O[C@H]2Cc2ccc(OC)cc2)cc1 | 37.5% (active) |
| N#CC1=C(N2CCOCC2)/C(=C\c2ccccc2)CC1 | 14.8% |
| COc1cc(C(=O)NN=Cc2ccc(N(C)C)cc2)cc(OC)c1OC | 37.3% (active) |

biological target: Nuclear receptor subfamily 5 group A member 2 (Homo sapiens) (UniProt O00482); test: NR5A2 activity suppression in reporter cells – cell-based, luminescence, confirmation (AID 651613; in the data active = inhibition above about 42%;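 note: HEK293T cells co-transfected with LRH-1 and StAR promoter luciferase reporter; 0% = vehicle wells and 100% = parental cells lacking receptor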); conditions: cell-based LRH-1 luciferase reporter, inverse agonism; at 3.6 µM; stronger effect = higher value
Sequence (O00482 whole entry, looked up): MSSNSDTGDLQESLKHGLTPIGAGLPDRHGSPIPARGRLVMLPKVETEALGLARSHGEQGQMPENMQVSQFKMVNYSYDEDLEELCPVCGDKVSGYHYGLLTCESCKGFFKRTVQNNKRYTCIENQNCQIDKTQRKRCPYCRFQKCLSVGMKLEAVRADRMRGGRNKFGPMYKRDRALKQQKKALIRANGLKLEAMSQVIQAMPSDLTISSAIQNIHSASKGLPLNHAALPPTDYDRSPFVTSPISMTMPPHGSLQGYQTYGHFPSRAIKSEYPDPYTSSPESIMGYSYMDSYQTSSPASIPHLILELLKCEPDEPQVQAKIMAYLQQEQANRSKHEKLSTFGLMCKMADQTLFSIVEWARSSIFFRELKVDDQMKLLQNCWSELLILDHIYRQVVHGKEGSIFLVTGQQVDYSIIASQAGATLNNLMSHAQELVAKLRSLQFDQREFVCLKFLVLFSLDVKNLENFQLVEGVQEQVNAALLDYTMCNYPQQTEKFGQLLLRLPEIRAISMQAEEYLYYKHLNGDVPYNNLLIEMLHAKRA

| Structure (SMILES) | inhibition |
| --- | --- |
| CCCn1c2c(c(=N)c3c1CCC3)CCCC2 | 61.8% (active) |
| CCOc1ccc(CCNC(=O)COC(=O)COc2ccc(Br)cc2)cc1OCC | 49.1% (active) |
| CC1(C)Cc2c(sc3nc(SCC(=O)NCc4ccco4)n(-c4ccccc4)c(=O)c23)CS1 | 41.6% (active) |
| N#Cc1c2ccc([N+](=O)[O-])cc2[n+]([O-])n1-c1ccccc1 | 81.5% (active) |
| Cc1ccc(NC(=O)COC(=O)C(NS(=O)(=O)c2ccc(Cl)cc2)C(C)O)cc1C (stereo not given) | 61.8% (active) |
| COc1ccc(NC(=O)CSc2nnc(Cc3ccccc3)c(=O)n2N)c(OC)c1 | 51% (active) |
| C=CC(=O)Nc1ccc(Br)cc1 | 41% |
| Cc1cc([N+](=O)[O-])ccc1NCc1ccc2ccccc2c1 | 43.1% (active) |
| O=C(Cc1ccc(Cl)cc1Cl)Nc1ccncc1Cl | 65.9% (active) |
| CCOc1ccc(NC(=O)Cn2cc(C(C)=O)c3ccccc32)cc1 | 78.3% (active) |
| Cc1onc(-c2ccccc2Cl)c1-c1nc(-c2ccncc2)no1 | 58.1% (active) |
| O=C(Nc1cc(C(F)(F)F)ccc1-n1cncn1)c1ccc([N+](=O)[O-])o1 | 57.7% (active) |
| CC[C@H](CO)Nc1nc(Nc2cccc(Cl)c2)c2ncn(C(C)C)c2n1 | 49.3% (active) |
| CN1C(=O)NC(c2ccccc2[N+](=O)[O-])C2=C1CC(C)(C)CC2=O (stereo not given) | 19% |
| CSCc1c(C(=O)Nc2ccccc2N2CCOCC2)oc2ccccc12 | 65.9% (active) |
| COc1ccc(-c2c(-c3ccccc3)c(C(=O)C(=O)NCCCN(C)C)n3ccc4cc(OC)c(OC)cc4c23)cc1OC | 40.9% |
| COC(=O)c1ccc(NC(=O)CN2CCN(c3ccc(Cl)cc3)CC2)cc1 | 52.3% (active) |
| COc1ccc(NC(=O)COC(=O)CNC(=O)c2cc(OC)c(OC)c(OC)c2)cc1 | 42.9% (active) |
| CCOc1ccc(Br)cc1/C(C)=N\NC1=NCCN1 | 36.8% |
| CCc1cc(=O)oc2cc3occ(-c4ccc(OC)c(F)c4)c3cc12 | 75% (active) |

| Structure (SMILES) | inhibition |
| --- | --- |
| O=C(CSc1nnc(Cc2cccs2)n1-c1ccccc1)Nc1ccc2c(c1)OCCO2 | 34.8% |
| CC(=O)Nc1sc2c(c1-c1nc3ccccc3s1)CN(C(C)C)CC2 | 66.4% (active) |
| O=C(CN1C(=O)NC2(CCCCC2)C1=O)NCCc1c[nH]c2ccccc12 | 47.8% (active) |
| Cc1sc(NC(=S)NC(=O)CCc2ccccc2)c(C(N)=O)c1C | 35.5% |
| O=C(c1ccc([N+](=O)[O-])s1)N1CCN(c2ncccn2)CC1 | 30.8% |
| Cc1ccc(NC(=O)c2ccc([N+](=O)[O-])o2)cc1S(=O)(=O)N1CCOCC1 | 58.5% (active) |
| Cc1cc(C)c(C(N)=O)c(Nc2cccc3ccccc23)n1 | 2% |
| COc1ccc(NC(=O)c2cc(-c3cc(F)ccc3OC)n[nH]2)cc1OC | 43.6% (active) |
| CCC1CCCCN1C(=O)c1ccc([N+](=O)[O-])o1 (stereo not given) | 47.5% (active) |
| CC(=NNC(=S)N1CCN(c2ccccn2)CC1)c1nccs1 | 91.2% (active) |
| Cn1c(=O)n(C)c2cc(NC(=O)CSc3nnc(-c4ccccc4O)n3-c3ccccc3)ccc21 | 58.8% (active) |
| CCOC(=O)c1cc(-c2ccncc2)nc2c1c(C)nn2-c1ccccn1 | 44.6% (active) |
| C/C(CC1CC(C)(C)OC1=O)=N/Nc1nc(-c2ccccc2)cs1 (stereo not given) | 47.3% (active) |
| COC(=O)c1c(NC(=O)c2ccc([N+](=O)[O-])o2)sc2c1CCN(C(C)C)C2 | 45.3% (active) |
| Cc1onc(NC(=O)c2ccc([N+](=O)[O-])o2)c1Br | 64.9% (active) |
| CC1(C)Cc2ccccc2-c2nnnn21 | 14.1% |
| CC(=O)c1ccc(NC(=O)CN2C(=O)NC3(CCc4ccccc43)C2=O)cc1 (stereo not given) | 61.5% (active) |
| COc1ccc(C[C@@H]2OC3(C=CC(=O)C=C3)O[C@H]2Cc2ccc(OC)cc2)cc1 | 68.4% (active) |
| N#CC1=C(N2CCOCC2)/C(=C\c2ccccc2)CC1 | 51.9% (active) |
| COc1cc(C(=O)NN=Cc2ccc(N(C)C)cc2)cc(OC)c1OC | 37.8% |
